Bioassay records from PubChem.
BRCA1 expr act = BRCA1 expression activation; MCF7-BRCA1-FFLuc reporter, luminescence, 48 h; response scale: scaled: vehicle 0%, 10 µM genistein 100%; Potency, µM (series often up to 46.1 µM), for inactives: top-dose activation, hits mostly activators; 380,000 tested, 1.1% active; note: potency is the fitted concentration of half-maximal effect; nearly all actives have a fitted effect of over 80% in size
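Reporter cells (MCF7, BRCA1 promoter-firefly luciferase) received library compounds across a concentration series for 48 h. End-point luminescence was measured and concentration-effect curves derived after normalization.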
IL2 activator = activates IL-2 in a cell-based reporter assay | 360,000 tested, 0.065% active | activation, % (series mostly up to about 46 µM) | IL-2 activation reporter assay, cell-based qHTS; stimulated with anti-CD3/CD4/CD28 beads; in transgenic mouse T cells | AID 652025; in the data active = activation above about 50%; inconclusive = mostly about 30% to 49%; note: 0% is about no effect
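EGFP and DsRed fluorescence is measured by plate cytometry in unstimulated transgenic mouse T cells exposed to compound for 60 minutes, then stimulated 18 hours at 37 degrees C with anti-CD3/anti-CD4 beads plus anti-CD28.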
Nrf2 ARE act = activators of Nrf2 (ARE) signaling; Potency, µM (doses to about 46.1 µM), for inactives: at the highest dose activation, hits mostly activators; 410,000 tested, 0.31% active; AREc32 ARE-luciferase reporter (MCF7-derived line), luminescence, 24 h; AID 624171; note: potency is the fitted concentration of half-maximal effect; % of control where 0% means no effect; nearly all actives have a fitted effect of over 65% in size
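Luciferase luminescence (Steady-Glo, 30 min at room temperature) served as the read-out of ARE activation in AREc32 cells treated with compounds for 24 hr at 37 deg C.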
ELG1 DNA repair = blocks ELG1-dependent DNA repair in HEK293T cells; 330,000 tested, 2.3% active; HEK293T ELG1-luciferase reporter, luminescence, 16 h; DNA damage induced by 5-fluorouridine; Potency, µM (doses to about 46.1 µM), for inactives: at the top dose activity change, negative = inhibition, actives largely listed as inhibitors; note: potency is the fitted concentration of half-maximal effect; % is set by controls: 0 for no effect and ±100 for the full control effect; nearly all actives have a fitted effect of over 55% in size
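Luminescence from the luciferase reporter, measured 30 min after ONE-Glo reagent at room temperature, was the read-out. Beforehand, 2,000 cells per well were exposed for 16 hr at 37 °C to 5-fluorouridine together with compound or vehicle.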
* hit, by the source's call; ? = inconclusive; · = no result given; [ ] = remark or other dose. Compounds with a hit are over-represented: about 3.1% of the library has one in this group of screens. Unless noted, calls come from the whole dose curve; as a rule, active = well fitted curve in the direction sought with a large enough effect; inconclusive = small, poorly fitted or top-dose-only effect, or another doubt; inactive = no such curve, though single readings can be large; an effect the other way counts as inactive or inconclusive.

SMILES	BRCA1 expr act	IL2 activator	Nrf2 ARE act	ELG1 DNA repair
COc1ccc(-c2cc(-c3nnc(COC(=O)CC4CC5CCC4C5)o3)c3ccccc3n2)cc1OC (stereo unspecified)	-17%	2	3%	18µM*
CCOC(=O)C1CCN(C(=O)CC(C)c2ccccc2)CC1 (stereo unspecified)	44%	0	0%	·
Cc1ccc(OCC(=O)Nc2ccc(C)c(S(=O)(=O)N3CCCCCC3)c2)c([N+](=O)[O-])n1	-34%	-6	0%	16µM*
COc1ccc(N2CCN(C(=O)CCS(=O)(=O)c3ccc4c(c3)NC(=O)C(C)S4)CC2)cc1 (stereo unspecified)	-20%	-3	-1%	-10%
c1ccc(CN2CCN(c3ncccn3)CC2)cc1	12%	0	0%	-6%
CCOCCn1ccc2c(OCC(=O)Nc3ccc(OC(F)(F)F)cc3)cccc2c1=O	-8%	·	-1%	·
CC(C)C[C@H]1COc2cccc(N3CCC[C@H]3CO)c2S(=O)(=O)N1	8%	2	-1%	·
N/C(=N\OC(=O)CCCc1ccccc1)c1ccccn1	11µM*	0	3%	?
Cn1c(SCC(=O)N/N=C/c2cc([N+](=O)[O-])ccc2O)nnc1-c1ccccc1	-2%	1	-1%	9.2µM*
CC1Cc2cc(/C=C3/SC(N4CCC(C(N)=O)CC4)=NC3=O)ccc2O1 (stereo unspecified)	-1%	-3	2%	26µM*
CC(C)(C)c1ccc(NC(=O)C2=CC=CN3CCS(=O)(=O)N=C23)cc1	10µM*	0	4%	?
COc1ccccc1NC(=O)c1nc(SCc2ccccc2F)ncc1Cl	5%	·	·	·
C=CCN(c1ccc(C(=O)Nc2ccc3c(c2)OCO3)cc1)S(C)(=O)=O	0%	2	0%	13µM*
CCOc1ccc(NC(=O)CSc2nnc(CC)c(CC)n2)cc1	·	·	4%	·
O=C(CSc1ncccc1C(=O)O)c1ccc2ccccc2c1	-21%	1	-1%	?
C=CCn1c(=O)c2c3c(sc2n2c(Nc4ccc(C(=O)OCC)cc4)nnc12)CCCC3	9%[1.84 µM]	4	0%	-17%
COCc1cc(C)[nH]c(=O)c1C(=O)NC12CC3CC(CC(C3)C1)C2	-11%	0	0%	18µM*
Cc1c(C(=O)NCc2ccccc2Cl)sc2nc3n(c(=O)c12)CCCCC3	·	·	5%	·
O=C(c1ccco1)N(CCCN1CCOCC1)c1nc(-c2ccc(F)cc2)cs1	-20%	-2	0%	9.2µM*
COc1ccc(C2/C=C\CN(C(=O)OCc3ccccc3)CC(=O)N2Cc2ccc(F)cc2)cc1 (stereo unspecified)	2%	0	5%	-9%
COc1ccc2c(c1)[nH]c1c(N3CCSCC3)ncnc12	-47%	-4	2%	9.2µM*
Cc1noc(C)c1COC(=O)c1cccc(S(=O)(=O)N2CCCCCC2)c1	-57%	-3	2%	5.8µM*
COc1cccc(CNC(=O)c2cccc(N3CCCS3(=O)=O)c2)c1	·	·	0%	·
COC(=O)c1ccc(NC(=O)c2c(NCc3ccc(C)o3)sc3c2CCCC3)cc1	·	·	15%	·
COc1cccc(Cn2c(SCC(=O)N3CCN(c4ccc(F)cc4)CC3)nc3ccccc32)c1	·	·	1%	·
SMILES	BRCA1 expr act	IL2 activator	Nrf2 ARE act	ELG1 DNA repair
COc1ccc(NC(=O)Cn2c(=O)n(CCCC(=O)NCCc3ccc(C)cc3)c(=O)c3ccccc32)cc1Cl	3%	·	0%	·
O=c1c(-c2ccco2)[n+]([O-])c2ccccc2n1OCc1c(F)cccc1F	-42%	-5	0.71µM*	?
Cc1cc(NC(c2nnc(-c3ccccc3)o2)c2ccccc2F)ccc1Br (stereo unspecified)	·	·	8%	·
COc1ccc(-n2nc(C(=O)NCC(=O)NCCC3=CCCCC3)c3ccccc3c2=O)cc1	-25%	0	2%	16µM*
COC(=O)c1ccccc1NC(=S)N(Cc1ccc2c(c1)OCO2)Cc1cc2cc(C)ccc2[nH]c1=O	-41%	-1	-1%	6.5µM*
O=C(Nc1cccc(-c2csc(Nc3cccc(C(F)(F)F)c3)n2)c1)c1cc([N+](=O)[O-])cc(C(F)(F)F)c1	-35%	-1	6%	2.6µM*
COC(=O)c1cc2oc3ccccc3c2n1Cc1nc(-c2cccc(Cl)c2)oc1C	·	·	6%	·
Cc1ccc(OCCCCn2ccnc2C)c(C)c1	-34%	-1	0%	12µM*
COc1ccc(C(=O)N(Cc2ccc(C(C)C)cc2)C2CCS(=O)(=O)C2)cc1 (stereo unspecified)	·	·	5%	·
CCc1ccc2c(CN3CCN(S(=O)(=O)c4cccs4)CC3)cc(=O)oc2c1	-64%	1	1%	?
CC(=O)Nc1ccc(-c2ccnc3c2CC(C(=O)NCC2CCOCC2)O3)cc1 (stereo unspecified)	-43%	0	0%	·
CCc1cc2c(COC(=O)c3cccc(S(C)(=O)=O)c3)cc(=O)oc2cc1O	-20%	0	6%	?
COc1ccc(-c2nn(-c3ccccc3)cc2C(=O)O)cc1OC	3%	-3	0%	13%
COc1ccc(C2(O)CC3CCC(C2)N3c2cc(C)nc(-c3ccccc3)n2)cc1 (stereo unspecified)	-24%	-3	6%	18µM*
Cc1[nH]n(C(N)=S)c(=O)c1N=Nc1ccc(Br)cc1	4.5µM*	-1	4%	?
CC(=O)C1=C(c2ccccc2)N(C(C)=O)n2c(nnc2C2CCCCC2)S1	·	·	0%	·
O=C(Nc1ccc2nc(-c3ccco3)c(-c3ccco3)nc2c1)N1CCN(c2ccccn2)CC1	-8%	-2	5%	12µM*
O=C(CSc1ncc(-c2ccccc2)[nH]1)Nc1ccccc1	15%	1	4%	0%
COc1ccc(Cl)cc1NC(=O)Cn1cc(C(=O)c2ccncc2)c(=O)c2cc(C)ccc21	·	·	1%	·
O=C(Nc1cccc(Cl)c1)C1CC1c1ccccc1 (stereo unspecified)	-7%	-3	0%	·
O=[N+]([O-])c1cc(/C=N/N2CCCCC2)ccc1Cl	11µM*	2	9%	?
COc1cccc(C2C(C(=O)c3cccs3)=C(O)C(=O)N2CCN2CCOCC2)c1 (stereo unspecified)	-44%	0	0%	9%
COc1ccc([N+](=O)[O-])cc1NC(=O)C(C)N(C)Cc1cccc(OC)c1OC (stereo unspecified)	-44%	0	9%	9.2µM*
CCOC(=O)/C(=N\Nc1ccc(OC)cc1)c1csc(Nc2ccccc2)n1	-31%	1	4%	16µM*
COc1ccc(NC(=O)CCc2nc3c(C)nn(-c4ccc(C)cc4)c3n(C)c2=O)c(OC)c1	·	·	-1%	·
O=C(CCCc1ccccc1)N1CCN(C2CCCCC2)CC1	5µM*	1	6%	?
C=CCn1c(=O)c2ccccc2n2c(SCC(=O)Nc3sc(C(=O)N(CC)CC)c(C)c3C(=O)OCC)nnc12	-15%	-2	0%	21µM*
